# According to article PMC8384837, “Expanding the binding specificity for RNA recognition by a PUF domain”:
# Key:
# Experiment in all cases: yeast three-hybrid, YBZ-1, SC-Leu-His + 0.5 mM 3-AT, 4 days
# Settings in all cases: tags: N-Gal4 AD-HA kept; label: inside an RPR1-promoter hybrid RNA with tandem MS2 sites; ssRNA
# [1] = biological target: PUM1 PUF domain R5-GRR (Homo sapiens, UniProt Q14671 828-1176, C1007G;Q1011R)
# Summary of the method: (§1)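 Matching RNA elements and Pumilio-1 PUF domain libraries, randomized at the three base-contacting residues of every repeat, were co-expressed from a centromeric plasmid in strain YBZ-1 (LexA–MS2 coat fusion, HIS3 reporter). The repeat regions were PCR-amplified and Illumina-sequenced from cells grown four days on SC-Leu (input) or SC-Leu-His + 0.5 mM 3-AT (selection). The interaction score is the log change in variant frequency from input to selection. It is computed in log2, with a pseudocount of 1 for absent variants.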
# [2] = biological target: PUM1 PUF domain R3-VRD (Homo sapiens, UniProt Q14671 828-1176, C935V;Q939D)
# Summary of the method: as §1
# [3] = biological target: PUM1 PUF domain R8-KYW (Homo sapiens, UniProt Q14671 828-1176, N1122K;Q1126W)
# Summary of the method: as §1
# [4] = biological target: PUM1 PUF domain R4-GRS (Homo sapiens, UniProt Q14671 828-1176, N971G;H972R;Q975S)
# Summary of the method: as §1
# [5] = biological target: PUM1 PUF domain R5-WHS (Homo sapiens, UniProt Q14671 828-1176, C1007W;R1008H;Q1011S)
# Summary of the method: as §1
# [6] = biological target: PUM1 PUF domain R5-TVD (Homo sapiens, UniProt Q14671 828-1176, C1007T;R1008V;Q1011D)
# Summary of the method: as §1
# [7] = biological target: PUM1 PUF domain R5-SAC (Homo sapiens, UniProt Q14671 828-1176, C1007S;R1008A;Q1011C)
# Summary of the method: as §1
# [8] = biological target: PUM1 PUF domain R4-QWP (Homo sapiens, UniProt Q14671 828-1176, N971Q;H972W;Q975P)
# Summary of the method: as §1
# [9] = biological target: PUM1 PUF domain R1-GKR (Homo sapiens, UniProt Q14671 828-1176, S863G;R864K;Q867R)
# Summary of the method: as §1
# [10] = biological target: PUM1 PUF domain R1-KDT (Homo sapiens, UniProt Q14671 828-1176, S863K;R864D;Q867T)
# Summary of the method: as §1
# [11] = biological target: PUM1 PUF domain R1-MRR (Homo sapiens, UniProt Q14671 828-1176, S863M;Q867R)
# Summary of the method: as §1
# [12] = biological target: PUM1 PUF domain R1-RIE (Homo sapiens, UniProt Q14671 828-1176, S863R;R864I;Q867E)
# Summary of the method: as §1
# [13] = biological target: PUM1 PUF domain R5-PFL (Homo sapiens, UniProt Q14671 828-1176, C1007P;R1008F;Q1011L)
# Summary of the method: as §1
# [14] = biological target: PUM1 PUF domain R2-GWW (Homo sapiens, UniProt Q14671 828-1176, N899G;Y900W;Q903W)
# Summary of the method: as §1
# [15] = biological target: PUM1 PUF domain R2-PVM (Homo sapiens, UniProt Q14671 828-1176, N899P;Y900V;Q903M)
# Summary of the method: as §1
# [16] = biological target: T1, PUM1 PUF domain R6-VYN (Homo sapiens, UniProt Q14671 828-1176, N1043V;Q1047N)
# T1 sequence: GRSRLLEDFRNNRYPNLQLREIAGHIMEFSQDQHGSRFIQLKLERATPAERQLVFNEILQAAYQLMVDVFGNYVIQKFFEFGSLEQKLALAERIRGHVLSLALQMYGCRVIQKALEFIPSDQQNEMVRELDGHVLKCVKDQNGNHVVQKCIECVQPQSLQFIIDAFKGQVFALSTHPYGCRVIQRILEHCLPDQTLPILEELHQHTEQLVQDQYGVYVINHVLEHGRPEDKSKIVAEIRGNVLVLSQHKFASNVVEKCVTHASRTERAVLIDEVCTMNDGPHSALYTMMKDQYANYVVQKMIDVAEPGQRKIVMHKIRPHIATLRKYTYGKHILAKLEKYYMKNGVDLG
# Summary of the method: as §1
# [17] = biological target: PUM1 PUF domain R2-VYE (Homo sapiens, UniProt Q14671 828-1176, N899V;Q903E)
# Summary of the method: as §1
# [18] = biological target: PUM1 PUF domain R3-FFV (Homo sapiens, UniProt Q14671 828-1176, C935F;R936F;Q939V)
# Summary of the method: as §1
# [19] = biological target: PUM1 PUF domain R4-GRR (Homo sapiens, UniProt Q14671 828-1176, N971G;H972R;Q975R)
# Summary of the method: as §1
# [20] = biological target: PUM1 PUF domain R4-SFR (Homo sapiens, UniProt Q14671 828-1176, N971S;H972F;Q975R)
# Summary of the method: as §1
sequence,measurement,setting,value
GGCUAGAACUAGUGGAUCCCCCGGCGCCCGGCGGCUCGAGCCCGGGUAAGUGUAAAUAGUCUGCAUGCCGCCGGGCGCCAUGCCUGCAGGUCGACUCUAGAAAACAUG,binding signal,[1],0.47 log2 enrichment (interaction score)
same,binding signal,[2],4.68 log2 enrichment (interaction score)
same,binding signal,[3],5.55 log2 enrichment (interaction score)
same,binding signal,[4],4.09 log2 enrichment (interaction score)
same,binding signal,[5],1.16 log2 enrichment (interaction score)
same,binding signal,[6],0.28 log2 enrichment (interaction score)
GGCUAGAACUAGUGGAUCCCCCGGCGCCCGGCGGCUCGAGCCCGGGUAAGUGUGAAUAGUCUGCAUGCCGCCGGGCGCCAUGCCUGCAGGUCGACUCUAGAAAACAUG,binding signal,[7],3.04 log2 enrichment (interaction score)
GGCUAGAACUAGUGGAUCCCCCGGCGCCCGGCGGCUCGAGCCCGGGUAAGUGUAUAUAGUCUGCAUGCCGCCGGGCGCCAUGCCUGCAGGUCGACUCUAGAAAACAUG,binding signal,[8],5.65 log2 enrichment (interaction score)
same,binding signal,[4],2.08 log2 enrichment (interaction score)
GGCUAGAACUAGUGGAUCCCCCGGCGCCCGGCGGCUCGAGCCCGGGUAAGUGUAAAUUGUCUGCAUGCCGCCGGGCGCCAUGCCUGCAGGUCGACUCUAGAAAACAUG,binding signal,[9],3.4 log2 enrichment (interaction score)
same,binding signal,[10],5.43 log2 enrichment (interaction score)
same,binding signal,[11],5.53 log2 enrichment (interaction score)
same,binding signal,[12],2.99 log2 enrichment (interaction score)
GGCUAGAACUAGUGGAUCCCCCGGCGCCCGGCGGCUCGAGCCCGGGUAAGUGUUAAUAGUCUGCAUGCCGCCGGGCGCCAUGCCUGCAGGUCGACUCUAGAAAACAUG,binding signal,[1],0.43 log2 enrichment (interaction score)
same,binding signal,[13],4.31 log2 enrichment (interaction score)
same,binding signal,[5],4.68 log2 enrichment (interaction score)
GGCUAGAACUAGUGGAUCCCCCGGCGCCCGGCGGCUCGAGCCCGGGUAAGUGUCAAUAGUCUGCAUGCCGCCGGGCGCCAUGCCUGCAGGUCGACUCUAGAAAACAUG,binding signal,[1],5.4 log2 enrichment (interaction score)
same,binding signal,[6],3.26 log2 enrichment (interaction score)
GGCUAGAACUAGUGGAUCCCCCGGCGCCCGGCGGCUCGAGCCCGGGUAAGUGUAAAGAGUCUGCAUGCCGCCGGGCGCCAUGCCUGCAGGUCGACUCUAGAAAACAUG,binding signal,[14],0.92 log2 enrichment (interaction score)
same,binding signal,[15],2.58 log2 enrichment (interaction score)
GGCUAGAACUAGUGGAUCCCCCGGCGCCCGGCGGCUCGAGCCCGGGUAAGUGAAAAUAGUCUGCAUGCCGCCGGGCGCCAUGCCUGCAGGUCGACUCUAGAAAACAUG,binding signal,[16],6.4 log2 enrichment (interaction score)
GGCUAGAACUAGUGGAUCCCCCGGCGCCCGGCGGCUCGAGCCCGGGUAAGUGUAAAAAGUCUGCAUGCCGCCGGGCGCCAUGCCUGCAGGUCGACUCUAGAAAACAUG,binding signal,[14],4.69 log2 enrichment (interaction score)
same,binding signal,[17],2.23 log2 enrichment (interaction score)
GGCUAGAACUAGUGGAUCCCCCGGCGCCCGGCGGCUCGAGCCCGGGUAAGUGUAAGUAGUCUGCAUGCCGCCGGGCGCCAUGCCUGCAGGUCGACUCUAGAAAACAUG,binding signal,[18],6.72 log2 enrichment (interaction score)
GGCUAGAACUAGUGGAUCCCCCGGCGCCCGGCGGCUCGAGCCCGGGUAAGUGUAAAUCGUCUGCAUGCCGCCGGGCGCCAUGCCUGCAGGUCGACUCUAGAAAACAUG,binding signal,[9],3.4 log2 enrichment (interaction score)
same,binding signal,[10],0.73 log2 enrichment (interaction score)
same,binding signal,[11],2.6 log2 enrichment (interaction score)
GGCUAGAACUAGUGGAUCCCCCGGCGCCCGGCGGCUCGAGCCCGGGUAAGUGUAAUUAGUCUGCAUGCCGCCGGGCGCCAUGCCUGCAGGUCGACUCUAGAAAACAUG,binding signal,[18],1.62 log2 enrichment (interaction score)
GGCUAGAACUAGUGGAUCCCCCGGCGCCCGGCGGCUCGAGCCCGGGUAAGUGUACAUAGUCUGCAUGCCGCCGGGCGCCAUGCCUGCAGGUCGACUCUAGAAAACAUG,binding signal,[19],2.98 log2 enrichment (interaction score)
same,binding signal,[20],4.24 log2 enrichment (interaction score)
